Results reported in the supplement of paper PMC10849652.
About 8,800 targets were measured; listed, in parts, are those with a hit and a random draw of the rest. About 0.5% of all pairs of compound and target were hits. A number with no mark means an inactive call.

Columns and labels:
Experiment in all cases: log2 fold change, soluble protein after heating vs DMSO (PISA); higher = thermal stabilisation; K562 lysate, 10 uM; active = over 0.2 and 3.5 SD of the protein, either way, in both replicates (recomputed)
alvocidib = compound: CN1CC[C@H](c2c(O)cc(O)c3c(=O)cc(-c4ccccc4Cl)oc23)[C@H](O)C1 [alvocidib]
In short: (§1)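 Values give the log-two fold change in thermal stability against solvent controls, from duplicates. Crude K562 extract at 1 mg/mL protein, made by dounce homogenisation in PBS pH 7.4 with 1 mM MgCl2, was treated with 10 μM compound for 30 min. After 3 min heating across 48°C-58°C, aliquots were pooled, adjusted to 0.5% NP-40 at 4°C and centrifuged at 21,000xg for 90 min. The supernatant was measured by TMTpro 16plex LC-MS/MS with channel sums equalised.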

Tubastatin A = compound: CN1CCc2c(c3ccccc3n2Cc2ccc(C(=O)NO)cc2)C1 [Tubastatin A]
In short: as §1

[1] = compound: CNC(=O)C1=CC=CC=C1NC2=NC(=NC=C2Cl)NC3=C(C=C(C=C3)N4CCOCC4)OC
In short: as §1

defactinib = compound: CNC(=O)c1ccc(Nc2ncc(C(F)(F)F)c(NCc3nccnc3N(C)S(C)(=O)=O)n2)cc1 [defactinib]
In short: as §1

[2] = compound: CNc1nc(-c2ccc3c(N)n[nH]c3c2)cc(N2C[C@@H](C(=O)NC3CCCCC3)CC[C@H]2C)n1
In short: as §1

encorafenib = compound: COC(=O)N[C@@H](C)CNc1nccc(-c2cn(C(C)C)nc2-c2cc(Cl)cc(NS(C)(=O)=O)c2F)n1 [encorafenib]
In short: as §1

[3] = compound: COC(=O)[C@H](CCSC)NC(=O)C1=C(C=C(C=C1)NC[C@H](CS)N)C2=CC=CC=C2
In short: as §1

alisertib = compound: COc1cc(Nc2ncc3c(n2)-c2ccc(Cl)cc2C(c2c(F)cccc2OC)=NC3)ccc1C(=O)O [alisertib]
In short: as §1

[4] = compound: COc1cc2nc(-c3cc(F)ccc3O)nc(N[C@@H]3CNC[C@H]3C(C)(C)O)c2cc1OC
In short: as §1

gefitinib = compound: COc1cc2ncnc(Nc3ccc(F)c(Cl)c3)c2cc1OCCCN1CCOCC1 [gefitinib]
In short: as §1

lapatinib = compound: CS(=O)(=O)CCNCc1ccc(-c2ccc3ncnc(Nc4ccc(OCc5cccc(F)c5)c(Cl)c4)c3c2)o1 [lapatinib]
In short: as §1

pictilisib = compound: CS(=O)(=O)N1CCN(Cc2cc3nc(-c4cccc5[nH]ncc45)nc(N4CCOCC4)c3s2)CC1 [pictilisib]
In short: as §1

crizotinib = compound: C[C@@H](Oc1cc(-c2cnn(C3CCNCC3)c2)cnc1N)c1c(Cl)ccc(F)c1Cl [crizotinib]
In short: as §1

[5] = compound: C[C@H](C1=CC=C(C=C1)C(=O)NC2=C3C=CNC3=NC=C2)N
In short: as §1

duvelisib = compound: C[C@H](Nc1ncnc2nc[nH]c12)c1cc2cccc(Cl)c2c(=O)n1-c1ccccc1 [duvelisib]
In short: as §1

gandotinib = compound: Cc1cc(Nc2cc(CN3CCOCC3)c3nc(C)c(Cc4ccc(Cl)cc4F)n3n2)n[nH]1 [gandotinib]
In short: as §1

tozasertib = compound: Cc1cc(Nc2cc(N3CCN(C)CC3)nc(Sc3ccc(NC(=O)C4CC4)cc3)n2)n[nH]1 [tozasertib]
In short: as §1

doramapimod = compound: Cc1ccc(-n2nc(C(C)(C)C)cc2NC(=O)Nc2ccc(OCCN3CCOCC3)c3ccccc23)cc1 [doramapimod]
In short: as §1

bafetinib = compound: Cc1ccc(NC(=O)c2ccc(CN3CC[C@H](N(C)C)C3)c(C(F)(F)F)c2)cc1Nc1nccc(-c2cncnc2)n1 [bafetinib]
In short: as §1

[6] = compound: Cc1cccc(CC(=O)N2CCc3c2ccc(-c2cn(C)c4ncnc(N)c24)c3F)n1
In short: as §1

Chain of UniProt Q9UNP9 (Q9UNP9 whole entry, looked up): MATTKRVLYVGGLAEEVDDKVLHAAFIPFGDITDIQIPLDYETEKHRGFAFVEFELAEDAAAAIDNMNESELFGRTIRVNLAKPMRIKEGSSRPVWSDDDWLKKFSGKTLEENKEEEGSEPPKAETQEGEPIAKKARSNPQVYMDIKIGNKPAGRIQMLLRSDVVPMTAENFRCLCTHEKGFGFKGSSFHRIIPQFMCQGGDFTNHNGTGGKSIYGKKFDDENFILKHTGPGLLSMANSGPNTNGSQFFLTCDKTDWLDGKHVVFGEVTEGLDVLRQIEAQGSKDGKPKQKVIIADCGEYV
Chain of UniProt P13861 (P13861 whole entry, looked up): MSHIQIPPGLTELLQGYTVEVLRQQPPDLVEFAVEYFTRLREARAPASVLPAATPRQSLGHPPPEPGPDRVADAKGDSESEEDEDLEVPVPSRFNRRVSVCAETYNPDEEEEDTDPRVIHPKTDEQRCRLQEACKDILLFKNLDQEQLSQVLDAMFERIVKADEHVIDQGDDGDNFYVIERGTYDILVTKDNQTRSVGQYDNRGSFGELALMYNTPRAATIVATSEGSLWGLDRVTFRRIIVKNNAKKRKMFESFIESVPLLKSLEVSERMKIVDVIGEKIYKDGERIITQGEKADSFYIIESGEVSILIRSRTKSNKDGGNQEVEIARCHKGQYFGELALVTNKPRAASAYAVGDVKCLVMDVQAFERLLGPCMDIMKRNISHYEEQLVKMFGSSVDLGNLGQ
Chain of UniProt Q8TCD6 (Q8TCD6 whole entry, looked up): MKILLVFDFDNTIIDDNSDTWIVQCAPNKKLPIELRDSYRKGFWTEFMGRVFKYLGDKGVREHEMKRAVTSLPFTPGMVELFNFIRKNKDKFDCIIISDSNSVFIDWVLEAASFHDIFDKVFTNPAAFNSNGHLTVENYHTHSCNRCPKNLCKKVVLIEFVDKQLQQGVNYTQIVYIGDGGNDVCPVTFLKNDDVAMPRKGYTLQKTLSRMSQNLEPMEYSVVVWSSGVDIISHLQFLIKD
Chain of UniProt Q9Y606 (Q9Y606 whole entry, looked up): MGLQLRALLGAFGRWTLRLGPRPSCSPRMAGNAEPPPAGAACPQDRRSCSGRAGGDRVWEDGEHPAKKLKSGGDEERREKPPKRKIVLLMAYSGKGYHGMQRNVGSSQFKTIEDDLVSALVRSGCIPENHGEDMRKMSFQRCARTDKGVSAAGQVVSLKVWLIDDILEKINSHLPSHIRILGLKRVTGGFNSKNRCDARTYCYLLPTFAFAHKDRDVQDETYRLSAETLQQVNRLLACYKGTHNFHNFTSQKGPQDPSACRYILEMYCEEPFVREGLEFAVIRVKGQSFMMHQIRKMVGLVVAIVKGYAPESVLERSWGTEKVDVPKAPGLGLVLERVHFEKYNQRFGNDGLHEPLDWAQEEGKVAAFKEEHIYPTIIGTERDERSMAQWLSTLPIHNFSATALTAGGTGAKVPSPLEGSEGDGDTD
Chain of UniProt Q9H4Z3 (Q9H4Z3 whole entry, looked up): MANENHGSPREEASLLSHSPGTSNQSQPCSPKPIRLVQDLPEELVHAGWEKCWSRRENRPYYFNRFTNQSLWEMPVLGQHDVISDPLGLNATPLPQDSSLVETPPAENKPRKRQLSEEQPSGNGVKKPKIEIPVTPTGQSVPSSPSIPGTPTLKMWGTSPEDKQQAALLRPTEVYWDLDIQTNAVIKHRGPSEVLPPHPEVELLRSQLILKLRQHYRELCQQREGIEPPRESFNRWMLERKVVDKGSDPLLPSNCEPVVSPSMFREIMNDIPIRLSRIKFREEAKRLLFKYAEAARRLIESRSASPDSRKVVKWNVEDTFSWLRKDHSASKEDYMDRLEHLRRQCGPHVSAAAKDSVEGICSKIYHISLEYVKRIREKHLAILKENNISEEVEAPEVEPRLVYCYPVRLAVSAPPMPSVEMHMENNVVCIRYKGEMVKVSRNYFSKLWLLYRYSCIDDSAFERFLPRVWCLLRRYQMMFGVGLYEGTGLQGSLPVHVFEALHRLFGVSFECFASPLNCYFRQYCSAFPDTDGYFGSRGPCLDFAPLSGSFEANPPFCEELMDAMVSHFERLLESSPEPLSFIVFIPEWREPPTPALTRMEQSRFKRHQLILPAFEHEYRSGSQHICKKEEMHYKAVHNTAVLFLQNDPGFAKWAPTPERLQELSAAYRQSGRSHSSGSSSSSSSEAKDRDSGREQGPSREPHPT
Chain of UniProt Q8WUM4 (Q8WUM4 whole entry, looked up): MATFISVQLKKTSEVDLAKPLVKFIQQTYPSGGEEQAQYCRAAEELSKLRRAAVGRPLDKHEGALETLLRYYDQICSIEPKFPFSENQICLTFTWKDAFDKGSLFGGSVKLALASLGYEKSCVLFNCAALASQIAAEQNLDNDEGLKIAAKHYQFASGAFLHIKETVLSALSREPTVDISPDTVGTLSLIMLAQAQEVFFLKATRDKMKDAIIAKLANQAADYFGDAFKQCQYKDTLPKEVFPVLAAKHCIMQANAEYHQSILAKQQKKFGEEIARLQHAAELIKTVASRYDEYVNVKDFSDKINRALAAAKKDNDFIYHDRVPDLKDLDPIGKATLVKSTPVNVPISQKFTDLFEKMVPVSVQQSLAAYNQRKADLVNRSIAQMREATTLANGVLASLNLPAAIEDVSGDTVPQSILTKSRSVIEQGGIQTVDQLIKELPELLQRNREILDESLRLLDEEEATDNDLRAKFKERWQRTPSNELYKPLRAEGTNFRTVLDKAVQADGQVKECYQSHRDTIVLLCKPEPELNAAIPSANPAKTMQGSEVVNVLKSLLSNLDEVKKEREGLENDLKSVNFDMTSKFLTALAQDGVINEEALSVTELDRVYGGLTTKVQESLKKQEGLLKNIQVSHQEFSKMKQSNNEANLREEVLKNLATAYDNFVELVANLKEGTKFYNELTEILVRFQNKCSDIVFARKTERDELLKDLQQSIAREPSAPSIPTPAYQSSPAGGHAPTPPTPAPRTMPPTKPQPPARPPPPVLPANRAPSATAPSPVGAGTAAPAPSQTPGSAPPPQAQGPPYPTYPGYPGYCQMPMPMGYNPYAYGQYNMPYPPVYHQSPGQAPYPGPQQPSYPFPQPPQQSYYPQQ
Chain of UniProt Q14671 (Q14671 whole entry, looked up): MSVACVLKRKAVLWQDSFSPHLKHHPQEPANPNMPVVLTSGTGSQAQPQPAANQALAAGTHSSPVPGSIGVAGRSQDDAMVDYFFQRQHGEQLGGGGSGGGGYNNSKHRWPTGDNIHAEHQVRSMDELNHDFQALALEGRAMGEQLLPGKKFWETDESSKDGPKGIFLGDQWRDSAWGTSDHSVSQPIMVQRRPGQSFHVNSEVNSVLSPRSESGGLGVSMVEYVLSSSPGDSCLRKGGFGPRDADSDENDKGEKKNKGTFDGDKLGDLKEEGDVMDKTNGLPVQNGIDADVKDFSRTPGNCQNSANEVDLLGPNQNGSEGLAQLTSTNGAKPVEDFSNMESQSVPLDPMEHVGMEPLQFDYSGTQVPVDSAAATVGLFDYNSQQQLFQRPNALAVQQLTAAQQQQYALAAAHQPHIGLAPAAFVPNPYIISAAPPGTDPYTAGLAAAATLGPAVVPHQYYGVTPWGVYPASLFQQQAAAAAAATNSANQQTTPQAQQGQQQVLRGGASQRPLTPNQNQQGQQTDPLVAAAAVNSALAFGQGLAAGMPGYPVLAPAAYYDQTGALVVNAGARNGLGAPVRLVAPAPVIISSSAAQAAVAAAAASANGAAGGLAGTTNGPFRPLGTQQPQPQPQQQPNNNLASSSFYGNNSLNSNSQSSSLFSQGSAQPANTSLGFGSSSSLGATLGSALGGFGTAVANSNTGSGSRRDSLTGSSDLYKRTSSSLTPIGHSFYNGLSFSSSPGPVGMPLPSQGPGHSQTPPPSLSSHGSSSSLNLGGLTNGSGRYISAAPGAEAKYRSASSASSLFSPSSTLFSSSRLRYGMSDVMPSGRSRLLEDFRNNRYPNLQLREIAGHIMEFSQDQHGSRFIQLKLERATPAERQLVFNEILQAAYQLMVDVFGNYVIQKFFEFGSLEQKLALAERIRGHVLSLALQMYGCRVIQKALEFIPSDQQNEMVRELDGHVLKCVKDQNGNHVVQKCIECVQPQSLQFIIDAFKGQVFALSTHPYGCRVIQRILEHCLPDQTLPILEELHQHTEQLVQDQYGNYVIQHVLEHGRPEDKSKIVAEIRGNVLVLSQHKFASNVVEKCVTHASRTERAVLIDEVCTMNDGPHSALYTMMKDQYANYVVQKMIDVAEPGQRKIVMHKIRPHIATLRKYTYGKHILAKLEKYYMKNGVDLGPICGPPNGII
Chain of UniProt Q9UBF8 (Q9UBF8 whole entry, looked up): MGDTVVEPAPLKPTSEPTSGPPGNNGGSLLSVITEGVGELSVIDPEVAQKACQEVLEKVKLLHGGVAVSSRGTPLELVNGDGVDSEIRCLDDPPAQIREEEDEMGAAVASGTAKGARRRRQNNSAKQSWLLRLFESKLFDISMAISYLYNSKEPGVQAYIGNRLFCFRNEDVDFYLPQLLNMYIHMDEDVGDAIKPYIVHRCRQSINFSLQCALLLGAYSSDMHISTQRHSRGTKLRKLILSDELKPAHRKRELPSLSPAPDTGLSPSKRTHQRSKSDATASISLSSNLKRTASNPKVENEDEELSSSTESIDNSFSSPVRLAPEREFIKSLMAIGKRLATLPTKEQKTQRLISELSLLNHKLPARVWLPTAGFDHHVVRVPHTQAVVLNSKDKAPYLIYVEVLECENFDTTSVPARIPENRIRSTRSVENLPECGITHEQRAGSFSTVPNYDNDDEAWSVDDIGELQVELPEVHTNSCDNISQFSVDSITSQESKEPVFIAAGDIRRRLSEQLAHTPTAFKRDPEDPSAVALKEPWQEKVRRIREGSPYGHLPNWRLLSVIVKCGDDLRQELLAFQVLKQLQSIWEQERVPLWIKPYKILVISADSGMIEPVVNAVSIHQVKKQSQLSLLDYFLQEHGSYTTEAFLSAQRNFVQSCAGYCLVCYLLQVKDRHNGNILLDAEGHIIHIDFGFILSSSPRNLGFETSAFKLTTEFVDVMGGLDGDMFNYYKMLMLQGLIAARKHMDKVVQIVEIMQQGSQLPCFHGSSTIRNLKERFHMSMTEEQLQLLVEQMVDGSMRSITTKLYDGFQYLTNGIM

Target | log2 fold change (alvocidib) | log2 fold change (Tubastatin A) | log2 fold change [1] | log2 fold change (defactinib) | log2 fold change [2] | log2 fold change (encorafenib) | log2 fold change [3] | log2 fold change (alisertib) | log2 fold change [4] | log2 fold change (gefitinib) | log2 fold change (lapatinib) | log2 fold change (pictilisib) | log2 fold change (crizotinib) | log2 fold change [5] | log2 fold change (duvelisib) | log2 fold change (gandotinib) | log2 fold change (tozasertib) | log2 fold change (doramapimod) | log2 fold change (bafetinib) | log2 fold change [6]
PCBP2 isoform 8 (UniProt Q15366) | -0.01 | -0.133 | 0.022 | 0 | 0.079 | 0.053 | 0.108 | -0.013 | -0.085 | -0.122 | 0.022 | -0.013 | 0.001 | 0.013 | 0.04 | 0.029 | -0.026 | -0.092 | 0.082 | 0.036
PRMT8 (UniProt Q9NR22) | -0.11 | -0.019 | 0.001 | -0.103 | -0.005 | -0.002 | 0.004 | -0.01 | 0.016 | 0.034 | -0.011 | 0.004 | -0.037 | -0.256 (active) | 0.012 | 0.071 | 0.008 | -0.001 | -0.112 | 0.168
PHOSPHO2 (UniProt Q8TCD6) | 0.053 | -0.042 | -0.026 | -0.008 | -0.008 | -0.02 | 0.356 (active) | -0.013 | -0.008 | 0.016 | -0.043 | 0.015 | -0.001 | -0.063 | -0.044 | -0.009 | -0.184 | -0.045 | -0.024 | -0.002
PRKAR2A (UniProt P13861) | -0.028 | -0.019 | -0.176 | -0.085 | -0.017 | 0.037 | 0.142 | 0.002 | -0.062 | 0.024 | 0.036 | -0.094 | 0.013 | 0.006 | -0.025 | -0.232 (active) | 0.015 | 0.036 | -0.026 | 0.031
PDCD6IP (UniProt Q8WUM4) | 0.05 | 0 | -0.002 | -0.021 | -0.042 | -0.1 | 0.143 | -0.039 | 0.013 | -0.001 | -0.006 | -0.032 | -0.103 | -0.106 | 0.004 | -0.012 | 0.033 | 0.034 | -0.053 | 0.012
PCIF1 (UniProt Q9H4Z3) | 0.038 | 0.006 | -0.024 | 0.051 | 0.02 | 0.017 | 0.02 | 0.04 | 0.01 | -0.051 | -0.059 | -0.016 | -0.001 | -0.239 (active) | 0.216 | 0.074 | -0.003 | 0.017 | -0.059 | 0.09
PYCR2 (UniProt Q96C36) | -0.052 | 0.041 | 0.004 | 0.001 | 0.011 | -0.005 | -0.038 | 0.013 | -0.001 | -0.005 | -0.029 | -0.021 | 0.026 | 0.021 | -0.004 | 0.01 | 0.001 | -0.012 | 0.034 | -0.01
POLR2B (UniProt P30876) | -0.008 | -0.092 | 0.057 | 0.004 | -0.026 | 0.022 | 0.121 | 0.002 | -0.018 | 0.012 | 0.009 | -0.048 | -0.054 | -0.032 | 0.001 | -0.018 | -0.016 | 0.046 | -0.067 | 0.036
PFKP (UniProt Q01813) | 0.019 | 0.031 | 0.029 | -0.009 | -0.016 | -0.041 | -0.001 | -0.004 | 0.009 | -0.006 | -0.011 | -0.014 | 0.014 | 0.033 | -0.02 | -0.034 | -0.012 | -0.015 | 0.005 | -0.012
PWP1 (UniProt Q13610) | 0.063 | -0.017 | -0.012 | 0.002 | -0.046 | 0.046 | -0.013 | -0.014 | 0.008 | -0.017 | 0.041 | -0.001 | 0.003 | 0.488 (active) | 0.055 | -0.052 | 0 | -0.125 | 0.032 | -0.084
PPIE (UniProt Q9UNP9) | -0.131 | 0.025 | -0.047 | -0.018 | 0.023 | -0.025 | -0.041 | -0.036 | 0.005 | 0.034 | 0.03 | 0 | -0.02 | -0.234 | 0.006 | 0.144 | 0.014 | 0.062 | 0.009 | 0.102
PUS1 (UniProt Q9Y606) | -0.002 | -0.049 | -0.008 | 0.002 | -0.029 | 0 | 0.086 | 0.005 | 0.014 | -0.019 | -0.042 | -0.058 | -0.062 | -0.006 | 0.008 | -0.033 | 0.012 | 0.006 | -0.047 | 0.027
PGRMC1 (UniProt O00264) | -0.026 | 0.01 | -0.022 | 0.02 | -0.014 | 0.006 | -0.258 (active) | 0.006 | 0.006 | 0.03 | 0.001 | -0.023 | 0.057 | -0.011 | -0.024 | 0.047 | 0.035 | -0.052 | 0.004 | 0.018
PFDN2 (UniProt Q9UHV9) | 0.063 | 0.01 | -0.035 | 0.026 | -0.012 | 0.05 | -0.025 | 0.033 | 0.007 | 0.012 | -0.001 | -0.017 | 0.054 | 0.365 (active) | 0 | -0.1 | 0.053 | 0.005 | -0.064 | -0.13
PI4KB (UniProt Q9UBF8) | 0.005 | -0.032 | 0.228 | 0.094 | 0.056 | 0.081 | -0.069 | -0.001 | -0.097 | 0 | 0.02 | 0.031 | -0.011 | -0.01 | 0.005 | 0.011 | -0.02 | 0.055 | -0.073 | 0.014
PUM1 isoform 3 (UniProt Q14671) | 0.02 | -0.033 | -0.017 | 0.017 | -0.023 | 0.008 | 0 | 0.031 | 0.017 | -0.014 | 0.004 | -0.036 | 0.067 | 0.021 | -0.003 | -0.151 | 0.01 | -0.315 (active) | -0.067 | -0.026
